The supplement of paper PMC3898565
± gives the uncertainty stated by the source.

System: U87
Assay: cell viability relative to vehicle control; higher = less growth inhibition (less active)
Conditions: 10 µM; 72 h
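Further: viable cell number estimated from Alamar Blue fluorescence read at 560/90, part of a single-dose primary screen of an FDA-approved drug library.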

**Q.** Which cell viability does the source give for CC(C)C[C@H](NC(=O)[C@@H](O)[C@H](N)Cc1ccccc1)C(=O)O here?
**A.** The cell viability was 97.13 ± 0.56%.

**Q.** For CCCN[C@H]1CCc2nc(N)sc2C1, which cell viability is on record?
**A.** Its cell viability is 105 ± 1.9%.

**Q.** With CNCC[C@H](Oc1cccc2ccccc12)c1cccs1 [Duloxetine] as the compound, how does the cell viability read?
**A.** Its cell viability is 104 ± 1.9%.

**Q.** With COCCOC(=O)C1=C(C)NC(C)=C(C(=O)OC(C)C)C1c1cccc([N+](=O)[O-])c1 (stereo unspecified) as the compound, how does the cell viability read?
**A.** Its cell viability is 103 ± 1.5%.

**Q.** With CCCCCCCCCCC[C@@H](C[C@@H]1OC(=O)[C@H]1CCCCCC)OC(=O)[C@H](CC(C)C)NC=O as the compound, how does the cell viability read?
**A.** The cell viability was 103 ± 3.9%.

**Q.** How did the cell viability turn out when C#C[C@]1(O)CC[C@H]2[C@@H]3CCc4cc(OC)ccc4[C@H]3CC[C@@]21C was run?
**A.** Its cell viability is 102.9 ± 0.33%.

**Q.** For CNS(=O)(=O)Cc1ccc2[nH]cc(CCN(C)C)c2c1, which cell viability is on record?
**A.** The cell viability was 101 ± 1.5%.

**Q.** Which cell viability does the source give for CN1CCCC(n2nc(Cc3ccc(Cl)cc3)c3ccccc3c2=O)CC1 (stereo unspecified) here?
**A.** Its cell viability is 99 ± 2.2%.

**Q.** With CCOC(=O)O[C@]1(C(=O)OCCl)CC[C@H]2[C@@H]3CCC4=CC(=O)C=C[C@]4(C)[C@H]3[C@@H](O)C[C@@]21C as the compound, how does the cell viability read?
**A.** The cell viability was 104 ± 1.4%.

**Q.** How did the cell viability turn out when CCN1CC(CCN2CCOCC2)C(c2ccccc2)(c2ccccc2)C1=O (stereo unspecified) was run?
**A.** Its cell viability is 104 ± 1.3%.

**Q.** How did the cell viability turn out when C[C@H]1COc2c(C3(N)CC3)c(F)cc3c(=O)c(C(=O)O)cn1c23 was run?
**A.** Its cell viability is 101.8 ± 0.5%.

**Q.** With O=[N+]([O-])c1cccc2cn[nH]c12 as the compound, how does the cell viability read?
**A.** The cell viability was 107 ± 1.1%.

**Q.** With COc1ccccc1OCCNCC(O)COc1cccc2[nH]c3ccccc3c12 (stereo unspecified) [Carvedilol] as the compound, how does the cell viability read?
**A.** Its cell viability is 105 ± 2.2%.

**Q.** With CC(C)c1ccc2c(c1)c(SC(C)(C)C)c(CC(C)(C)C(=O)O)n2Cc1ccc(Cl)cc1 as the compound, how does the cell viability read?
**A.** Its cell viability is 99 ± 1.3%.

**Q.** For CO[C@H]1O[C@@H]2O[C@@]3(C)CC[C@H]4[C@H](C)CC[C@@H]([C@H]1C)[C@@]24OO3, which cell viability is on record?
**A.** Its cell viability is 107 ± 2.1%.

**Q.** How did the cell viability turn out when COc1cc2nc(N3CCN(C(=O)C4CCCO4)CC3)nc(N)c2cc1OC (stereo unspecified) [Terazosin] was run?
**A.** The cell viability was 100.6 ± 0.86%.
